The values that follow come from PubChem BioAssay.

Assay [1] in a line: reducers of endogenous Her2 protein level, primary screen, SKBR3 breast tumor cells, AlphaScreen, ATP viability (AID 461;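 active = Her2 level under about 52% in both replicate screens, with viability over 70% of control, limit read from the data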;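 as to Her2 level: lower value means less Her2 protein in the cells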;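 as to viability: percent of carrier control wells set as 100% viability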). As to conditions: 18-24 h, measured here: SKBR3 viability, ATP luminescence, at 10 µM.
Assay [2] addresses Receptor tyrosine-protein kinase erbB-2 (Homo sapiens) (UniProt P04626). The description is as above. The conditions noted are these: 18-24 h, at 10 µM, stronger effect = lower value.
The nature of assay [3]: SK-BR-3 cell growth inhibitors, pilot screen, 24 h, human (AID 572;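 active = viability at or below 10% of carrier control in both of two separate runs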;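 also: compound exposure lasted between 18 and 24 h rather than exactly 24 h; 100% = carrier-treated control wells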). The conditions noted are these: SK-BR-3 viability, CellTiter-Glo luminescence, at 10 µM, stronger effect = lower value.
Assay [4] in a line: HUVEC growth inhibition – cell-based, human, primary screen (AID 575;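 active = viability at or below 30% in both replicate assays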;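 also: 100% = median of untreated cell wells with 0.1% DMSO on each plate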). As to conditions: HUVEC proliferation, CellTiter-Glo luminescence, 72 h; at 10 µM; stronger effect = lower value.
The nature of assay [5]: growth inhibitors of H69AR lung tumor, primary screen, human, duplicate replicates (AID 580;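 active = viability at or under a set limit in both replicates, limit being median viability minus 3 SD, cut at about 48% in these data, passing the limit was not always enough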;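 also: 100% = mean luminescence of untreated wells and 0% = no signal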). The conditions noted are these: H69AR lung tumor cells viability, ATP luminescence, 72 h; at 10 µM; stronger effect = lower value.
Assay [6] can be described thus: reversal of MRP1-mediated doxorubicin resistance, pilot screen, H69AR cells, doxorubicin co-treatment (AID 601;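 active = viability loss from added drug above about 55%, and viability with drug at most 40%, in both replicates, limit read from the data, passing the limit was not always enough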). The conditions noted are these: CellTiter-Glo, 72 h, at 10 µM; for differential viability (reversal): stronger effect = higher value. (Cellular ATP, detected with luciferase, serves as a proxy for viable cell number.)
A short description of assay [7]: 384-well plate pilot, post-Golgi transport modulator project, inhibition of yeast transport mutant growth (AID 636; in the data active = inhibition above about 31%). The conditions noted are these: absorbance 615 nm, about 18 h, stronger effect = higher value.
Assay [8] can be described thus: growth suppression of yeast trafficking mutant, preliminary HTS, modulators of trafficking downstream of Golgi apparatus project, 1536-format plate, OD 615 nm (AID 637; in the data active = inhibition above about 30%). The conditions noted are these: yeast transport mutant growth, absorbance 615 nm, 18 h; stronger effect = higher value.
Assay [9] is described as follows: OD615 S. cerevisiae growth inhibition, permissive medium, pilot counter-assay, permissive growth control for S. cerevisiae lifespan shortening project (AID 705). The conditions noted are these: OD615, 24 h, at 10 µM, stronger effect = higher value.
Assay [10] is described as follows: Restrictive medium S. cerevisiae growth inhibition, OD615, pilot screen of yeast lifespan reduction project, restrictive growth control (AID 706;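 active = growth inhibition above a set limit, 3 SD over mean compound inhibition, in both replicates, cut at about 43% in these data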;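 also: modified DeaD lifespan yeast strain shifted to restrictive glucose medium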). As to conditions: OD615, 48 h, at 10 µM, stronger effect = higher value.
Assay [11] is described as follows: viability gain of MRP-1-high H69AR cells under doxorubicin, pilot screen, MRP-1 activator project, CellTiter-Glo, duplicate (AID 807;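 active = viability increase at or above a cutoff of the median across tested compounds plus 3 SD, cut at about 8.5% in these data, passing the limit was not always enough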;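 also: compound pretreatment 18-22 h then 72 h combined with doxorubicin; 0% = doxorubicin alone and 100% = vehicle without doxorubicin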). The conditions noted are these: H69AR viability with doxorubicin, CellTiter-Glo luminescence; at 10 µM; stronger effect = higher value.
Assay [12] in a line: growth suppression of beta-catenin knockout HCT116, pilot screen, human colon tumor cells (AID 823;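 active = cell viability at or below a set limit in both duplicate runs, the limit being the all-compound median minus 4 SD, cut at about 23% in these data, passing the limit was not always enough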;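 also: 0% = wells killed by 20 µM Hyamine and 100% = untreated DMSO cell wells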). As to conditions: CellTiter-Glo, 60 h, at 10 µM, stronger effect = lower value.
Assay [13] can be described thus: growth suppression of PTEN-deleted HCT116, pilot screen, cell-based, HCT116 clonal line, CellTiter-Glo (AID 824;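 active = viability at or below 27.92% in each of two runs, the all-compound median minus 4 SD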;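 also: 0% = 20 µM Hyamine control and 100% = vehicle cell control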). As to conditions: 60 h, at 10 µM, stronger effect = lower value.
The nature of assay [14]: inhibitors of the yeast RAM network, pilot screen, dse1pr::URA3 reporter, 5-FOA selection (AID 869;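 active = inhibition over a set limit, the all-compound mean plus 3 SD, in both replicate runs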;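 also: 0% = DMSO wells with no growth and 100% = 10 µM 1-NA-PP1 with full growth; RAM network block rescues cells from 5-FOA so hits raise OD615 growth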). As to conditions: S. cerevisiae dse1pr::URA3 5-FOA growth, OD615, 2 d; at 10 µM; stronger effect = higher value; strain carries analog-sensitive mutant Cbk1 kinase.
A short description of assay [15]: RAM signaling pathway blockade in yeast – S. cerevisiae, Pdr1DBD-CYC8 efflux-inhibited sensitized strain, primary screen (AID 1298;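 active = RAM network inhibition above 8.4% in each of two replicates, 3 SD over the compound average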;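 also: 0% = DMSO untreated cells without growth and 100% = 10 µM 1-NA-PP1 full growth; higher means more yeast growth rescued from 5-FOA killing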). The conditions noted are these: S. cerevisiae cbk1-as DSE1-URA3 strain, 5-FOA growth OD615, 2 d; at 50 µM; stronger effect = higher value.
[16] abbreviates: H69AR cells + 2 uM doxorubicin, measured here: viability with 2 uM doxorubicin, stronger effect = lower value.
[17] abbreviates: H69AR cells, compound alone cytotoxicity.

SMILES strings stand for the structures. Inconclusive results are not listed. Active and inactive are the calls of the source.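 The calls were made as follows, unless noted: active = growth inhibition above 25% in both replicates, a cutoff set 3 SD above the mean; inconclusive = above 25% in only one replicate; inactive = the rest.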

Sequence of Receptor tyrosine-protein kinase erbB-2 (Homo sapiens) (P04626 whole entry, looked up): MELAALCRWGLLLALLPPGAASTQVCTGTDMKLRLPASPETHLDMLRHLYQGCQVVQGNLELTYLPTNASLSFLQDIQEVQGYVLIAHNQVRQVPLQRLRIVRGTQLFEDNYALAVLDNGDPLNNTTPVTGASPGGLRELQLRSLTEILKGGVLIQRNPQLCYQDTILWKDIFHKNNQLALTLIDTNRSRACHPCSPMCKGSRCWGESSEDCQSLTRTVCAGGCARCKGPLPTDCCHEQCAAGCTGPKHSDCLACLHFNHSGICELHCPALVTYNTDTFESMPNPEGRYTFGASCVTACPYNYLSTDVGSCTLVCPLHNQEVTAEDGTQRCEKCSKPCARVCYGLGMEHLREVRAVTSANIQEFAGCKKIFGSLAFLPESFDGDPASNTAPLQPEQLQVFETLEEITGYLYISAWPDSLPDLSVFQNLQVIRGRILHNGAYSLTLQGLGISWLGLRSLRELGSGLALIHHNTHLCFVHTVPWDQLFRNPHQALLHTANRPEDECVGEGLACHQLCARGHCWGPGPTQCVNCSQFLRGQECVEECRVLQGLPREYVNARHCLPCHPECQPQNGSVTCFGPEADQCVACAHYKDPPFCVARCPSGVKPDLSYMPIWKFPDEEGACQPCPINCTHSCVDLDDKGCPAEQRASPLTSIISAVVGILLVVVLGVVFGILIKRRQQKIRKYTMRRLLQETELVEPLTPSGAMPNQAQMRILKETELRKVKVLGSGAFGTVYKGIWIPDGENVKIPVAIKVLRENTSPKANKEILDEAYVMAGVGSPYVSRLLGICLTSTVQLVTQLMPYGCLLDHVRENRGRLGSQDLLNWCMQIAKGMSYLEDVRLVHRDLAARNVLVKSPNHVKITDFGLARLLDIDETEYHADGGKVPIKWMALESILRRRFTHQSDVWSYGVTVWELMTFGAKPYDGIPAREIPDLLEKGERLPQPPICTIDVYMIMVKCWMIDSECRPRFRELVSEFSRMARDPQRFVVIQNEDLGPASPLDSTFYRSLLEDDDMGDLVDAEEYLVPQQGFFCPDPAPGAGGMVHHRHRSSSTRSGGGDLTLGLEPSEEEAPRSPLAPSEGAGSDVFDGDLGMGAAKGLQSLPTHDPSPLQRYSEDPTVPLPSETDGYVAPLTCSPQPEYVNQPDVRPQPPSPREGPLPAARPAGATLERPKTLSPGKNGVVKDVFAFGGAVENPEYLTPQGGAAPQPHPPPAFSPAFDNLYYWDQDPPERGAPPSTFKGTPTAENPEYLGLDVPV

Usually viability stands for a read-out of living cells in per cent, often relative to untreated cells. As a reminder, the inhibition is the change of the read-out against control, counted positive when it falls. On to `CC(C)(C)SCCNC(=O)COc1ccc(Cl)cc1`, for which the viability in [1] is 94.5%; in assay [3] it was 94.5% (inactive); in assay [4], 113% (inactive); in [5], 109% (inactive); in assay [6] (setting [16]) it was 89.4%; in [6] (setting [17]), 109%. Besides, the viability in assay [12] is 96.2% (inactive); in [13] it was 96.9% (inactive). In assay [2], the Her2 level is 90% (inactive). Moreover, the differential viability (reversal) in [6] (H69AR cells + 2 uM doxorubicin) is 19.5% (inactive). The inhibition was -6.89% (inactive) in [7], 4.1% (inactive) in assay [8] and -0.23% (inactive) in [14]. The growth inhibition in [9] is -8.49% (inactive); in [10], -12% (inactive). The viability increase in assay [11] was 0.22% (inactive). For the same compound, in assay [15], the RAM network inhibition is 4.53% (inactive).
Turning to `O=C(CCNS(=O)(=O)c1cccc2nsnc12)NCc1cccs1`, the viability in assay [1] was 101%; in assay [3], 101% (inactive); in [4] it was 94.3% (inactive); in assay [5] it was 96% (inactive); in [6] (setting [16]), 95.4%; in assay [6] (setting [17]), 96%. Also, the viability in [13] is 95.4% (inactive). The Her2 level in [2] was 85.5% (inactive). For the same compound, the differential viability (reversal) in assay [6] (H69AR cells + 2 uM doxorubicin) was 0.62% (inactive). Moreover, the figures for the inhibition in assay [7], in assay [8] and in assay [14] were -9.45% (inactive), 4.13% (inactive) and 1.54% (inactive), respectively. For the same compound, the growth inhibition in assay [9] was -4.72% (inactive); in assay [10], -7.42% (inactive). The viability increase in [11] was -3.39% (inactive). Moreover, the RAM network inhibition in assay [15] is 3.13% (inactive).
Turning to `COC(=O)C1(C(F)(F)F)N=C2Sc3ccccc3N2C(N2CCOCC2)=N1` (stereo unspecified), the viability was 91% in [1]; 91% (inactive) in [3]; 81.5% (inactive) in assay [4]; 92.5% (inactive) in [5]; 93.4% in assay [6] (setting [16]); 92.5% in assay [6] (setting [17]). In addition, in assay [13], the viability was 53.8% (inactive). Also, in assay [2], the Her2 level is 89% (inactive). Also, the differential viability (reversal) in [6] (H69AR cells + 2 uM doxorubicin) was -0.935% (inactive). The inhibition was -5.73% (inactive) in [7], 5.17% (inactive) in [8] and 1.03% (inactive) in [14]. Moreover, the growth inhibition is -9.31% (inactive) in [9] and -10% (inactive) in assay [10]. In addition, the viability increase in assay [11] was -1.24% (inactive). The RAM network inhibition in [15] is 2.93% (inactive).
Take `CCCCOC(=O)c1[nH]c2c(c1C)C(=O)CC(c1cc(OC)c(OC)c(OC)c1)C2` (stereo unspecified): the viability in [1] was 89%; in [3] it was 89% (inactive); in [4] it was 77.4% (inactive); in assay [5], 72.4% (inactive); in assay [6] (setting [16]) it was 71.5%; in assay [6] (setting [17]) it was 72.4%. For the same compound, the viability in [13] was 56.6% (inactive). In addition, the Her2 level in [2] was 74.5% (inactive). Moreover, the differential viability (reversal) in assay [6] (H69AR cells + 2 uM doxorubicin) was 0.9% (inactive). Also, the inhibition is 0.38% (inactive) in [7], -3.33% (inactive) in assay [8] and 1.75% (inactive) in assay [14]. The growth inhibition in assay [9] was -13% (inactive); in [10], -18.8% (inactive). The viability increase in assay [11] was 1.17% (inactive). In addition, the RAM network inhibition in assay [15] is 3.15% (inactive).
In the case of `CC(=O)c1cccc(NC(=O)CCNS(=O)(=O)c2cccc3nsnc23)c1`, the viability is 86% in [1]; 86% (inactive) in [3]; 95.6% (inactive) in [4]; 106% (inactive) in assay [5]; 94.5% in assay [6] (setting [16]); 106% in assay [6] (setting [17]). The viability in assay [13] is 93.5% (inactive). Further, the Her2 level in assay [2] is 78% (inactive). Besides, in assay [6] (H69AR cells + 2 uM doxorubicin), the differential viability (reversal) is 11.8% (inactive). The inhibition was -6.58% (inactive) in assay [7], 6.19% (inactive) in assay [8] and 1.73% (inactive) in assay [14]. The growth inhibition in [9] is -5.2% (inactive); in [10], -11% (inactive). Besides, the viability increase in assay [11] is -2.11% (inactive). In assay [15], the RAM network inhibition was 2% (inactive).
